The record followed here is PubChem BioAssay (Tox21).

Records with an inconclusive call do not appear. A call without a number means that no potency is given here. Activity calls are given as the source filed them. Calls come from the whole dose curve; as a rule, active = well fitted activation curve with a large enough effect in the repeat runs; inconclusive = weak or mixed curves; inactive = no such curve, though single readings can be large or run the other way.
Potency is the fitted concentration of half-maximal effect.

The target of this experiment is Nuclear receptor subfamily 1 group I member 2 (Homo sapiens) (UniProt O75469). The experiment is described as follows: CYP3A4 induction through human pregnane X receptor (PXR) by small molecules, qHTS assay (AID 1346984). Note: nearly all actives have a fitted effect of over 40% in size. Conditions: DPX-2 HepG2 PXR, CYP3A4-luciferin luminescence, 24 h; series mostly up to 46.1 µM. The text has this:
National Center for Advancing Translational Sciences [NCATS]
NIH Chemical Genomics Center [NCGC]
U.S. Environmental Protection Agency [EPA]
National Institutes of Environmental Health Sciences [NIEHS]
National Toxicology Program [NTP]
The Pregnane X receptor (PXR), a ligand activated nuclear receptor plays a critical role in the regulation of genes involved in drug metabolism and transporters. Activation of PXR is responsible for unwanted adverse drug reactions. PXR binds xenobiotics and when compounds interact with PXR enhances the expression of CYP3A genes. Identifying the compounds with the potential for PXR activation and CYP3A4 induction can be of importance in improving the efficacy of drugs with less toxicity and avoiding drug-drug interactions.
DPX-2 (Puracyp, Inc.) cell lines, used for screening against human PXR activation has HepG2 cells co-transfected with a PXR response element and a luciferase construct containing CYP3A4 promoter. Increase in luciferase activity can be used to identify the compounds that cause the induction of CYP3A4.
DPX-2 cells were dispensed at 2,000 cells per well in 5uL of assay medium into white, solid-bottom 1536-well plates using a Multidrop Combi dispenser (Thermo Scientific). The assay plates were incubated at 37C for 5hr before transferring 23nL of test compounds dissolved in DMSO and positive control via Pintool station (Wako). The assay plates were incubated at 37C for 24hr. After 24hr compound treatment, 1uL of 3uM (final concentration) P450 substrate (P450-Glo CYP3A4 screening system with Luciferin-IPA, Promega) was added by a Flying Reagent Dispenser (FRD, Aurora Discovery). The assay plates were incubated for 3hr at 37C. Then 5ul One-Glo assay reagent (Promega) was added to each plate by an FRD and following 30 min incubation at room temperature, luciferase activity was quantified on a ViewLux plate reader (Perkin Elmer).
A general note: In qHTS, concentration-response curves come from the screen itself.
As to `CCC1(c2cccc(O)c2)CCCCN(C)C1` (stereo not given), the Potency entry is “inactive”.
`CC(C)(O)C(Cl)(Cl)Cl`: the Potency entry is “inactive”.
Consider `CC(C)(N)Cc1ccc(Cl)cc1`, for which the Potency result is “inactive”.
In the case of `CCC1(c2ccccc2)CCC(=O)NC1=O` (stereo not given), the Potency entry was “inactive”.
With `Cc1ccc(S(=O)(=O)N[C@@H](CCCCN)C(=O)CCl)cc1`, the Potency result was “inactive”.
As for `ClCC1CO1` (stereo not given), the Potency result was “inactive”.
Regarding `CCN(CC)CCOC(=O)C(O)(c1ccccc1)c1ccccc1`, the Potency result is “inactive”.
The entry for `O=C1C2CC=CCC2C(=O)N1SC(Cl)(Cl)Cl` (stereo not given) is “inactive”; for `N[C@@H](Cc1ccc(Oc2cc(I)c(O)c(I)c2)c(I)c1)C(=O)O` it is 14.1 µM (active).
As to `CCC(C(N)=O)N1CCCC1=O` (stereo not given), the Potency result was “inactive”.
Consider `CCCN1CCC[C@@H]2Cc3nc(N)ncc3C[C@H]21`, for which the Potency entry is “inactive”.
As to `ClC1=C(Cl)C2(Cl)C(CBr)CC1(Cl)C2(Cl)Cl` (stereo not given), the Potency result was “inactive”.
Take `CC(=O)OCC1=C(C(=O)O)N2C(=O)[C@@H](N)[C@H]2SC1`: the Potency result was “inactive”.
On to `NC(=O)OCCCc1ccccc1`, for which the Potency entry is “inactive”.
`CCC1(c2ccccc2)C(=O)N(COC)C(=O)N(COC)C1=O`: the Potency was 10 µM (active).
As to `O=C(NC(O)C(Cl)(Cl)Cl)NC(O)C(Cl)(Cl)Cl` (stereo not given), the Potency entry was “inactive”.
The entry for `CN1C(=O)COc2c(C(=O)NC3CN4CCC3CC4)cc(Cl)cc21` (stereo not given) is “inactive”; for `COc1cccc([C@@]2(O)CCCC[C@@H]2CN(C)C)c1` it is “inactive”.
The entry for `C[C@@H](N)[C@@H](O)c1ccccc1` is “inactive”; for `N#CN` it is “inactive”; for `CNC(=O)NC(O)C(Cl)(Cl)Cl` (stereo not given) it is “inactive”.
Turning to `Cc1ccc2c(c1)C1CN(C)CCC1N2` (stereo not given), the Potency entry was “inactive”.
With `CCOC(=O)CC(SP(=S)(OC)OC)C(=O)OCC` (stereo not given), the Potency entry was “inactive”.
For `CC(C)[N+](C)(CCC(C(N)=O)(c1ccccc1)c1ccccc1)C(C)C`, the Potency entry was “inactive”.
Turning to `CN(C)C(=O)Oc1cc(OC(=O)N(C)C)cc(C(O)CNC(C)(C)C)c1` (stereo not given), the Potency result was “inactive”.
Consider `N[C@@H]1C[C@H]1c1ccccc1`, for which the Potency entry is “inactive”.
On to `CCCCCCC(=O)CCCCCC/C=C/C[C@@H](O)[C@H](O)[C@@](N)(CO)C(=O)O`, for which the Potency result is “inactive”.
Regarding `C=C1C[C@@H]2[C@H](CC[C@]3(C)C(=O)CC[C@@H]23)[C@@]2(C)C=CC(=O)C=C12`, the Potency result was “inactive”.
In the case of `C=C1CC[C@@]2(O)[C@H]3Cc4ccc(O)c5c4[C@@]2(CCN3CC2CC2)[C@H]1O5` it was “inactive”.
`NC(=O)CS(=O)C(c1ccccc1)c1ccccc1` (stereo not given): the Potency result was “inactive”.
Take `CC1NCCOC1c1ccccc1` (stereo not given): the Potency result is “inactive”.
As for `C=C(C)[C@H]1CN[C@H](C(=O)O)[C@H]1CC(=O)O`, the Potency entry was “inactive”.
With `CC[C@@H](CO)NC(=O)[C@@H]1C=C2c3cccc4c3c(cn4C)C[C@H]2N(C)C1`, the Potency entry is “inactive”.
`ClC(Cl)(Cl)Cl`: the Potency entry is “inactive”.
Consider `CCCC(C)(COC(N)=O)COC(N)=O`, for which the Potency result is “inactive”.
Regarding `CC1=C2[C@H]3OC(=O)[C@@H](C)[C@@H]3CC[C@@]2(C)C=CC1=O`, the Potency was 11.2 µM (active).
As to `Cn1c(CCCC(=O)O)nc2cc(N(CCCl)CCCl)ccc21`, the Potency result is “inactive”.
Turning to `S=C=S`, the Potency result is “inactive”.
As to `Cc1ccc(Cl)c(O)c1`, the Potency result was “inactive”.
As to `C[C@]12C=CC(=O)C=C1CC[C@@H]1[C@@H]2CC[C@@]2(C)[C@H]1CC[C@]2(C)O`, the Potency result was “inactive”.
